Source: PubChem BioAssay (NCI)
This is part of a sample that, as a whole, favours compounds with a hit. Of some 83,000 tested, about 20% had one in any assay.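 Step 1: grow cells in 96-well plates. Step 2: add test compound at a single concentration. Step 3: incubate 48 h. Step 4: record percent growth.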 Unmarked numbers belong to inactive results. Active and inactive are the calls of the source.

Test system: MOLT-4 leukemia
Assay: NCI-60 one-dose screen, 48 h (100 = growth as untreated, 0 = no growth, -100 = all killed)
Conditions: 10 µM unless noted
Experimental: Growth inhibition of the MOLT-4 human tumor cell line is measured as a screen for anti-cancer activity. Cells are grown in 96 well plates and exposed to the test compound for 48 hours. Compounds are tested at a single concentration, which is 10^-5 M for most compounds. The reported endpoint is percent growth (GI% or GIPRCNT), where numbers from 0 - 100% represent growth inhibition, and numbers from -100% - 0 represent cell death. For example, a value of 40 represents 60% growth inhibition. A value of 0 means no net growth occurred over the course of the experiment. A value of -40 indicates 40% of cells at the beginning of the experiment died by the end of the experiment. A value of -100 means all cells are dead at the end of the experiment.
NCI-60 Human Tumor Cell Lines Screen was performed using the standard one-dose NCI protocol, which is described in more detail at https://dtp.cancer.gov/discovery_development/nci-60/default.htm.
Compounds with GIPRCNT values below 10 were considered active. Activity score was based on GIPRCNT using the following formula: […]
Score is 0 for GIPRCNT values of 100 or above, 50 for GIPRCNT values of 0, and 100 for GIPRCNT values of -100.

Structure (SMILES) | growth
c1csc(-c2nc(-c3cc4ccccc4c(N4CCOCC4)n3)cs2)c1 | 92.1%
C#CCn1c(C)cc(C)c(C#N)c1=O | 111%
O=C1c2cc3c(cc2-c2c1c1ccc(F)cc1c(=O)n2CCCN1CCOCC1)OCO3 | 3.65% (active)
C(=C\c1c[nH]c2ccccc12)/c1ccc2ccccc2n1 | 12.4%
C=C(C)[C@@H]1CC[C@]2(C)[C@H](CC=C3[C@@H]4CC(C)(C)CC[C@]4(C=O)CC[C@]32C)[C@@]1(C)CCCN | 35.5%
C=COCCCCCCCCCCCCCCCCCC | 96.3%
C=C1C(=O)O[C@H]2[C@H]1CC/C(COC(=O)N[C@H](Cc1c[nH]c3ccccc13)C(=O)OC)=C\CC[C@@]1(C)O[C@@H]21 | 4.53% (active)
Cc1nc([P+](c2ccccc2)(c2ccccc2)c2ccccc2)c(Sc2sc(-c3ccccc3)nc2[P+](c2ccccc2)(c2ccccc2)c2ccccc2)o1 | 13%
COC(=O)[C@]12CC[C@@H](C)[C@H](C)[C@@H]1C1=CC[C@@H]3[C@@]4(C)C[C@@H](OC(C)=O)[C@H](OC(C)=O)[C@@](C)(COC(C)=O)[C@@H]4[C@H](O)C[C@@]3(C)[C@]1(C)CC2 | 3.95% (active)
COc1cccc(-c2nn(-c3ccccc3)cc2-c2ccnc(NCCCO)c2)c1 | 25.1%
CCN1CCN(C(=O)[C@]23CCC(C)(C)C[C@@H]2C2=CC[C@@H]4[C@@]5(C)C/C(=C/c6cccnc6)C(=O)C(C)(C)[C@@H]5CC[C@@]4(C)[C@]2(C)CC3)CC1 | 4.16% (active)
COc1cc(-c2c(C#N)c(-c3cccs3)nc3c2c(-c2ccccc2)nn3-c2ccccc2)ccc1O | 59.9%
Cc1ccc2c(c1)c1nc3cc(C)c(C)cc3nc1n2CCN(C)C | 8.57% (active)
CN(C)c1cccc2[nH]c(-c3[nH]ncc3Nc3ccnc(N)n3)nc12 | 1.65% (active)
COCCNC1=C(Cl)C(=O)c2ccccc2C1=O | 108%
NNC(=O)c1nc2ccccc2[nH]1 | 79.8%
O=[N+]([O-])c1ccc(/C=N\Nc2ccccc2)cc1 | 89.7%
COc1ccc(-c2n[nH]nc2-c2cc3ccccc3s2)cc1O | 15.1%
NCCn1cc(-c2nc(-c3c[nH]c4ncccc34)cs2)c2cc(Br)ccc21 | 41.8%
[B-][N+](CC)(CC)c1ccccc1 | 95.2%

Structure (SMILES) | growth
Oc1cc(/C=C/c2nc(N3CCOCC3)c3cc(Cl)c(Cl)cc3n2)cc(O)c1O | 85.3%
O=P(O)(c1ccccc1)c1ccccc1I | 97.7%
CC(=O)Nc1cc(F)cc(C(F)(F)F)c1Cl | 105%
O=C(NCN1C(=O)c2cccc3cccc(c23)C1=O)N1CCC(Cc2ccccc2)CC1 | 84.7%
COc1ccc2c(c1)c(-c1nc(-c3c[nH]c4ncccc34)cs1)cn2CCCN1CCCCC1 | -18.9% (active)
Oc1ccccc1/C=N\NC(=S)Nc1ccc(F)cc1 | 7.67% (active)
O=C(Nc1ccc(/C=C2\SC(=O)N(Cc3ccc(OC(F)(F)F)cc3)C2=O)cc1)c1ccc(Cl)c([N+](=O)[O-])c1 | 78.4%
COc1ccccc1CNc1nc(N)nc2[nH]c3ccc(O)cc3c12 | 22.4%
COc1ccc2c(c1)c(-c1nc(-c3c[nH]c4ncccc34)cs1)cn2C | 54.5%
Cc1ccc(N(CC(=O)Nc2ccc(S(=O)(=O)N3CCC(N4CCCC4)CC3)cc2)S(=O)(=O)c2ccc(Cl)cc2)cc1 | 2.28% (active)
COC(=O)[C@]12CC[C@@H](C)[C@H](C)[C@@H]1C1=CC(=O)[C@@H]3[C@@]4(C)C[C@@H](O)[C@H](O)[C@@]5(C)COC(=C45)C[C@@]3(C)[C@]1(C)CC2 | 24.6%
COc1cc(-c2cc3ncccc3c3nc(OCCN(C)C)c4cccnc4c23)cc(OC)c1OC | 2.03% (active)
O=C1/C(=C\c2ccco2)SC(=S)N1CCc1ccc(O)cc1 | 82.2%
O=[N+]([O-])c1ccc(N/N=C(\C(=N/Nc2ccc([N+](=O)[O-])cc2[N+](=O)[O-])c2ccccc2)c2ccccc2)c([N+](=O)[O-])c1 | 92.2%
CCCCCCCC(=O)SCC/C=C/[C@@H]1CC(=O)NCc2cccc(n2)CN(Cc2ccc(Cl)cc2)CC(=O)N[C@@H](C(C)C)C(=O)O1 | 3.43% (active)
O=C1CCC/C=C\C[C@H]2C=C(Cl)C(=O)/C2=C/C[C@H](CCCCC(F)(F)F)OC(=O)CCC/C=C\C[C@H]2C=C(Cl)C(=O)/C2=C/C[C@H](CCCCC(F)(F)F)O1 | 1.97% [7.5 µM] (active)
NCCNc1nc(-c2ccccc2)nc2nc(-c3ccccc3)oc12 | 73.6%
Cn1cc(-c2csc(-c3cn(CCCN4CCCCC4)c4ccc(F)cc34)n2)c2cccnc21 | 70.4%
CC1=CC(=O)N(c2cccc3c(N4C(=O)C=C(C)C4=O)cccc23)C1=O | 4.75% (active)
c1ccc(CN2C(c3ccccc3)=Nc3ccccc3C2c2c[nH]c3ccccc23)cc1 (stereo not given) | 2.6% (active)
